MBNL1 CUG block – blocks human MBNL1 binding to CUG repeat RNA | Potency, µM (titrated, usually from 57.5 µM), hits mostly inhibitors | actives 0.036% (n = 280,000) | Q9NR56 | TR-FRET MBNL1-His/biotin-(CUG)12 binding, 665/545 ratio; active = well fitted inhibition curve with a large enough effect in the signal ratio, with a control signal flat, not every such curve was filed as active; inconclusive = small, poorly fitted or top-dose-only effect, or effect the other way, or a change in a side signal; inactive = no such curve, though single readings can be large or run the other way; the % refers to the signal ratio
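Compound titration spanned 92 nM–58 uM against the MBNL1-His/biotin-(CUG)12 complex. After 60 min at room temperature with 5 nM streptavidin-XL665 and 0.055 ng/ul terbium anti-His, ratiometric 665/545 nm emission (Ex 340 nm) normalized to controls.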
TCR activator – activators of T cell receptors; Potency, µM (titrated, usually from 9.22 µM), usual class: activators; AID 504894; 330,000 tested, under 10 active; primary human leukocytes, anti-CD3, IL-2 HTRF, 48 h
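IL-2 produced over 48 hr by a-CD3 bead-stimulated primary human leukocytes exposed to compounds was detected with a homogeneous time-resolved FRET immunoassay, 665nm acceptor signal after 320nm excitation.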
a7 integrin act – integrin-mediated muscular dystrophy alleviation activation; Potency, µM (doses to about 38.3 µM), most hits filed as activators; AID 624291; alpha7betagal myoblasts, beta-gal FDG fluorescence, 48 h; actives 0.064% (n = 350,000); note: nearly all actives have a fitted effect of over 60% in size
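Alpha7betagal+/- myoblasts (passage 13) were plated 16-24 hr, then exposed to compounds (1:260 dilution of DMSO stock) for 48 hours at 37C. After MPER lysis, β-galactosidase reporter activity was read as FDG fluorescence (ex 480/em 540) after 30 minutes.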
CBFb-RUNX1 inh – inhibitors of human CBF-beta and RUNX1 interaction; AlphaScreen CBFb-His/RUNX1-biotin binding, biochemical; Potency, µM (highest dose often 59.8 µM), hits mostly inhibitors; 230,000 tested, under 10 active
Target sequence (Q01196 whole entry, looked up): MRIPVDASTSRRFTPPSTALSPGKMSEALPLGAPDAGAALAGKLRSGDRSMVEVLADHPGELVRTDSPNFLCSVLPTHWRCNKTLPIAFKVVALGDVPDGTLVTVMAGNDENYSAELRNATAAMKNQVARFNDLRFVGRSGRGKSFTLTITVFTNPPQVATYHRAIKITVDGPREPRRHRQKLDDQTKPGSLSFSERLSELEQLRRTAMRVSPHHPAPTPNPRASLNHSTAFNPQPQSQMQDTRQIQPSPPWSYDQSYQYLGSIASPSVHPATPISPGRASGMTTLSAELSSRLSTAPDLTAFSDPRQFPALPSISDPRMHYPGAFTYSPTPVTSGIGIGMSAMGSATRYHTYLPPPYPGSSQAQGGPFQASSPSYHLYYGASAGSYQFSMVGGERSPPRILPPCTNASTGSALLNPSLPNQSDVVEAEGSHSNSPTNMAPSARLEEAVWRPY
Target sequence (Q13951 whole entry, looked up): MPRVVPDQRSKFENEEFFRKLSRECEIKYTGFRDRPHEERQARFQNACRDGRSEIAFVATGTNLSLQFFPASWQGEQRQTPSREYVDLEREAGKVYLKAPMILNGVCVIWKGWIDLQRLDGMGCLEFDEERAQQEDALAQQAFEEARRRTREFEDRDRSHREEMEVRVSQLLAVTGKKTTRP
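Room-temperature protein-protein interaction test with 30 nM each of His-tagged CBF-beta and biotinylated RUNX1, 15 min with compound, then 90 min with nickel plus streptavidin beads. Signal read in AlphaScreen mode.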
A number is an active result; n = inactive; u = inconclusive; x = no result shown. Most compounds without a hit are left out; they make up all but 0.086% or so of the library. Unless noted, calls come from the whole dose curve; as a rule, active = well fitted curve in the direction sought with a large enough effect; inconclusive = small, poorly fitted or top-dose-only effect, or another doubt; inactive = no such curve, though single readings can be large; an effect the other way counts as inactive or inconclusive.

SMILES | MBNL1 CUG block | TCR activator | a7 integrin act | CBFb-RUNX1 inh
O=C(COC(=O)CCc1c[nH]c2ccccc12)NCc1ccccc1 | x | n | n | n
NS(=O)(=O)c1ccc(NC(=O)c2cc(-c3ccccc3O)n[nH]2)cc1 | n | n | 10µM | x
Cc1cccc(N(Cc2ccccc2)C(=O)c2ccc(CS(C)(=O)=O)cc2)c1 | n | n | n | x
O=C(CSc1nnc(C2CC2)n1C1CC1)c1cccs1 | x | n | 10µM | x
CCNC(=O)CSc1nc(-c2ccc(F)cc2)cs1 | n | n | 5µM | n
Cn1c(=O)c2c(nc(Sc3ncnn3CC(=O)NC3CCCCC3)n2C)n(C)c1=O | n | n | 11µM | n
COc1ccc(C(=O)O/N=C(\N)c2cccc(C)c2)cc1OC | n | n | 10µM | x
COc1cc(C(C(=O)NC2CCCCC2)N(C(=O)c2snc(C(N)=O)c2N)c2ccc(C)cc2)ccc1O (stereo unspecified) | n | n | 7.9µM | x
O=C(Nc1ccc(N2CCN(C(=O)c3ccccc3F)CC2)cc1)c1cncc(Br)c1 | n | n | 13µM | x
CCOC(=O)c1sc(=N)n(-c2ccc(OC)cc2)c1C | n | n | 2µM | n
CCOc1ccc2oc(C(=O)OCC(=O)NC(=O)NC3CCCC3)c(C)c2c1 | n | n | n | n
CC(C)CCNC(=O)c1cn(C)c2ccc(S(=O)(=O)N3CCCC3)cc2c1=O | n | n | n | x
CC(=O)Oc1ccc(-c2csnn2)cc1 | n | n | n | n
CN(Cc1ccccc1)C(=O)COC(=O)c1ccc(=O)n(Cc2ccccc2)n1 | x | n | n | x
COc1ccc(CNC(=O)COC(=O)CCc2c[nH]c3ccccc23)cc1 | n | n | 10µM | n
C/C(=N\NC(=O)c1cc(C)oc1C)c1ccc2ccccc2c1 | n | n | 8.9µM | x
COc1ccccc1CNc1cc(C)ccn1 | n | n | 2.5µM | x
O=C(COC(=O)/C=C/c1ccccc1Cl)NC(=O)NC1CCCC1 | x | n | n | x
COC(=O)C1=NNC2(C)C(=O)N(c3ccc(C)cc3)C(=O)C12 (stereo unspecified) | n | n | 10µM | n
CCOc1ccc2ccccc2c1C1NC(=O)N(C)C(C)=C1C(=O)OCCOC (stereo unspecified) | n | n | 6.3µM | x
Cc1ccc(NC(=O)c2cc(-c3ccccc3O)n[nH]2)cc1Cl | n | n | n | x
O=C(NC(=S)NCCC1=CCCCC1)c1ccc(Br)o1 | n | n | 7.1µM | n
CN1C[C@@H]2[C@@H]3C(=O)N(Cc4ccccc4)C(=O)[C@@H]3[C@](Cc3ccccc3)(C1=O)N2C(=O)c1ccccc1 | x | n | n | x
CCOc1ccc(NC(=O)Cn2nnc(C(=O)NCCc3ccc(OC)c(OC)c3)c2N)cc1 | n | n | n | n
COc1cc(Cl)cc(CN2CCC(CCC(=O)NC3CC3)CC2)c1OC | n | n | 7.1µM | x
SMILES | MBNL1 CUG block | TCR activator | a7 integrin act | CBFb-RUNX1 inh
CC(=O)c1ccc(NC(=O)C2CCCN(S(=O)(=O)c3cccc4nonc34)C2)cc1 (stereo unspecified) | u | n | n | x
CC(=O)c1cccc(NC(=O)c2ccc3c(c2)CCCC3)c1 | n | n | n | x
CNc1ncnc2sc(-c3ccccc3)cc12 | u | n | n | n
COc1cc2c(cc1OC)C(NC(=O)C(F)(F)F)C/C2=N\O (stereo unspecified) | n | n | 11µM | n
COc1ccc([N+](=O)[O-])cc1N1C(=O)c2cccc3cccc(c23)C1=O | n | n | n | n
COc1cc(/C=C2/C(=N)N3C(SC)=NSC3=NC2=O)ccc1OC(=O)c1ccco1 | n | n | 4µM | x
COc1cccc([C@@H]2Oc3ccc(OC)cc3C[C@H]2O)c1 | x | x | x | n
CCOc1ccc(NC(=O)CN2C(=O)NC(CCSC)C2=O)cc1 (stereo unspecified) | n | n | 10µM | n
CN(C)CCNc1ncnc2sc(-c3ccccc3)cc12 | u | n | 10µM | x
CNC(=O)Nc1ccc2nc(C)sc2c1 | n | n | n | n
CCN(CC)C1CCN(Cc2c(C(=O)N3CCCCCCC3)nc3ccc(Cl)cn23)C1 (stereo unspecified) | n | n | n | x
Cc1ccc(-c2csnn2)cc1 | n | n | 10µM | n
COc1cc(/C=C/CN2CCN(Cc3ccc(C)o3)C(CCO)C2)ccc1O (stereo unspecified) | n | n | 14µM | n
CCCCCC(=O)N1C[C@@H](O)[C@H](n2cc(-c3ccc(F)cc3)nn2)C[C@@H]1c1ccc(OC)cc1 | x | x | n | x
CCCCC(=O)NC(=S)Nc1cccc(Cl)c1N1CCCCC1 | n | n | n | n

Source: PubChem BioAssay (National Center for Advancing Translational Sciences (NCATS))
